According to PubChem BioAssay (NCI):
About 79,000 compounds went through this panel and 15% of them were active in at least one assay; those are over-represented in the sample as a whole. The source made the active and inactive calls. Cut-off read from the data, not from the text of the source: active = growth inhibition above about 70%; inactive = the rest.

assay: NCI Yeast Anticancer Drug Screen. Data for the mgt1 strain (AID 153); settings: S. cerevisiae mgt1 mutant growth inhibition; at 11.0 µM; hits give high values
How it was run: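 Growth inhibition relative to vehicle controls was scored for the mgt1 yeast strain after compound exposure.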

Row | Compound | growth inhibition
1 | CC(CN(C)C)C(=O)/C=C/c1ccc(Cl)c(Cl)c1 (stereo not given) | 13% (inactive)
2 | CCCCCCNCCCNc1c2cc(OC)ccc2nc2cccc([N+](=O)[O-])c12 | 10% (inactive)
3 | NC(=S)N1N=C2c3ccccc3CC[C@H]2[C@@H]1c1ccc(Cl)cc1 | 0% (inactive)
4 | C/C(=N/NC(=S)Nc1ccccc1C)c1ccccn1 | 4% (inactive)
5 | O=C1/C(=C/c2ccc(Cl)c(Cl)c2)CNC/C1=C\c1ccc(Cl)c(Cl)c1 | 35% (inactive)
6 | CC(C)OP(=O)(OC(C)C)C(=NCCO)NNc1ccc([N+](=O)[O-])cc1 | -32% (inactive)
7 | N#CCC(=O)N/N=C(\c1ccccc1)C(c1ccccc1)C1(O)C(=O)Nc2c(Cl)ccc(Cl)c21 (stereo not given) | -3% (inactive)
8 | CC(C)(CN1CCCCC1)C(=O)CC(SCCS(=O)(=O)O)c1ccccc1 (stereo not given) | 6% (inactive)
9 | COC1=CCC23C(=O)C=CC(=O)C2(C1)C(=O)c1ccccc1C3=O (stereo not given) | 6% (inactive)
10 | CCCCN(CCCC)c1ccc(N=Nc2ccc(S(=O)(=O)O)cc2)cc1 | 92% (active)
11 | c1ccc2nc3c(nc2c1)sc1ccccc13 | 10% (inactive)
12 | O=C1c2ccccc2-c2ccc(N=Cc3ccccc3)cc21 | -5% (inactive)
13 | CNC(=S)N/N=C(/C)CCC/C(C)=N/NC(=S)NC | 22% (inactive)
14 | Nc1ccc(/C=C/c2ccc3cccnc3c2)cc1 | -3% (inactive)
15 | COc1ccc2c3c1OC(C)C31CC(=O)CCC1CC2 (stereo not given) | -4% (inactive)
16 | CCOC(=O)Nc1ccc(C)c(NC(=O)OCC)c1 | 12% (inactive)
17 | CCN(CC)CCNc1ccc2nc(C)n3c4ccc(OC)cc4c(=O)c1c23 | 18% (inactive)
18 | C[N+](C)([O-])CCCNc1c2ccccc2nc2cccc([N+](=O)[O-])c12 | 7% (inactive)

Row | Compound | growth inhibition
19 | O=C(c1cc(=O)c2ccc(O)cc2o1)c1ccc(Cl)cc1Cl | 21% (inactive)
20 | CCCNC(=O)OCc1c(COC(=O)NCCC)c(-c2ccc(Cl)c(Cl)c2)n2c1CCC2 | -30% (inactive)
21 | O=C(Cc1ccccc1)NN1C(=O)C(Cl)C1c1cc(Br)cc(Br)c1O (stereo not given) | 94% (active)
22 | CCOC(=O)C(Cc1c2ccccc2cc2ccccc12)(NC(C)=O)C(=O)OCC | -3% (inactive)
23 | O=[N+]([O-])/C=C/c1cc2ccc3ccccc3c2[nH]1 | 81% (active)
24 | Fc1ccc(Nc2ccc3ccccc3c2)cc1 | -2% (inactive)
25 | O=S1(=O)CCC2=CC(C(F)(F)F)=CC(C(F)(F)F)=CN21 | 55% (inactive)
26 | O=C(Cc1ccccc1)NNc1nc(NNC(=O)c2ccncc2)nc(Nc2ccc([N+](=O)[O-])cc2)n1 | 52% (inactive)
27 | CCCCS/C(=C(/C#N)C(N)=O)c1cc2c([nH]1)CCCC2 | -21% (inactive)
28 | O=C(O)c1ccccc1C(=O)OC1CCc2ccccc2C1 (stereo not given) | -10% (inactive)
29 | CCOC(=O)/C(=C\c1cccc(C)c1)C(C)=O | 58% (inactive)
30 | NC(=S)N/N=C1\c2ccccc2CCC1CCC1(O)CCc2ccccc2C1=O (stereo not given) | 48% (inactive)
31 | Cc1cccc2c(Cl)c3cccc(C)c3nc12 | -7% (inactive)
32 | Nc1ccc2c(c1)C(=O)c1c(F)cccc1-2 | 1% (inactive)
33 | N#CSCC1COc2ccccc2O1 (stereo not given) | -9% (inactive)
34 | Cc1ccc(S(=O)(=O)NC(=O)C2C(=O)CC3(CCCCC3)CC2=O)cc1 | -13% (inactive)
35 | CC1=NN(C(=O)c2ccccc2O)C(=O)/C1=C/c1ccco1 | 65% (inactive)
